Assay [1] can be described thus: qHTS assay to identify small molecule antagonists of the estrogen related receptor signaling pathway with the pleiotropic PPARgamma coactivator (PGC) from Tox21 10K library (AID 1224841; call rule not given here; note: actives are mostly falling curves and most rising ones were filed inactive; nearly all actives have a fitted effect of over 50% in size). In short, it runs like this:
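qHTS antagonist format: PGC/ERR cells, 2k/well, compound in DMSO by pin transfer after 6 h attachment, 18 h treatment at 37 C, One-Glo luminescence read at 30 min.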

Assay [2] in a line: qHTS assay to identify small molecule agonists of the estrogen related receptor signaling pathway with the pleiotropic PPARgamma coactivator (PGC) from Tox21 10K library (AID 1224842; active = well fitted curve in the direction sought with a large enough effect in the repeat runs; an effect the other way counts as inactive or inconclusive; note: nearly all actives have a fitted effect of over 15% in size). In short, it runs like this: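 Luminescence from One-Glo (30 min, room temperature) measured after PGC/ERR cells had 18 h at 37 C with pinned compound (23 nL in DMSO). Cells had been seeded at 2,000 per well and pre-incubated 6 h.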

Assay [3] can be described thus: qHTS assay to identify small molecule agonists of the hypoxia (HIF-1) signaling pathway - cell viability counter screen (AID 1224844). Note: nearly all actives have a fitted effect of over 50% in size. In short, it runs like this: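 Cells (HRE-bla ME-180, 2,000 per well) sat 5 hrs at 37C, got compound for 17 hrs, were read for CCF4-AM FRET, and were finally lysed with CellTiter-Glo for a 30 min room-temperature luminescence read.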
(In general: qHTS replaces the single test concentration by a dilution series.)

The nature of assay [4]: qHTS assay to identify small molecule agonists of H2AX (AID 1224845; active = well fitted activation curve with a large enough effect in the signal ratio in the repeat runs, not every such curve was filed as active; the % refers to the signal ratio). In short, it runs like this:
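Phospho-H2AX Ser139 measured by HTRF (ex 320 nm; em 665 and 620 nm) after 24 hr antibody incubation. Compounds, 15 concentrations, 0.76% DMSO, were applied to CHO-K1 cells for 3hr at 37C before lysis.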

Assay [5] is described as follows: qHTS assay to identify small molecule agonists of the hypoxia (HIF-1) signaling pathway (AID 1224846; active = well fitted activation curve with a large enough effect in the signal ratio in the repeat runs, not every such curve was filed as active; the % refers to the signal ratio). In short, it runs like this:
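A low-serum medium (0.5% dialyzed FBS) holding 2,000 HRE-bla ME-180 cells per well is preincubated for 5 hrs, dosed with compounds by pintool, and kept a further 17 hrs at 37C, 5% CO2 before CCF4-AM FRET detection of beta-lactamase.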

Assay [6] in a line: qHTS assay to identify small molecule agonists of H2AX - cell viability counter screen (AID 1224847). Note: top concentration of the series differs between compounds; nearly all actives have a fitted effect of over 30% in size. In outline: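 Cytotoxicity counter screen in wild-type CHO-K1 cells: a 3 hr compound treatment at 37C across 15 concentrations, followed by CellTiter-Glo luminescence to gauge viable cells.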
Assay [7] can be described thus: qHTS assay to identify small molecule antagonists of the estrogen related receptor (ERR) signaling pathway from Tox21 library (AID 1224848; active = well fitted curve in the direction sought with a large enough effect in the repeat runs; an effect the other way counts as inactive or inconclusive; note: nearly all actives have a fitted effect of over 50% in size). In short, it runs like this: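 Reading was by luminescence 30 min after ONE-Glo addition. Before that, ERR cells at 2,000 per well had rested 6 h at 37 C/5% CO2 and then received pin-tooled compounds in DMSO for 18 h at 37 C.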

A short description of assay [8]: qHTS RealTime-Glo MT Cell Viability Assay in HepG2 cells - 24 hour (AID 1224867; active = well fitted curve in the direction sought with a large enough effect in the repeat runs; an effect the other way counts as inactive or inconclusive; note: nearly all actives have a fitted effect of over 50% in size). In short, it runs like this:
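Tox21 10K library screened in qHTS format on HepG2 cells carrying RealTime-Glo reagents. Compounds were added after a 5 h preincubation, and the luminescent signal from continuous culture was measured repeatedly during 40 h treatment.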

The nature of assay [9]: qHTS assay to identify small molecule agonists of the estrogen related receptor (ERR) signaling pathway from Tox21 library (AID 1224849). Note: nearly all actives have a fitted effect of over 15% in size. Particulars: ERR reporter cell line, ONE-Glo luciferase, 18 h; at 92.4 µM (top of the series) unless noted. In short, it runs like this: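 Screening used an NTP-provided ERR luciferase cell line. Compounds in DMSO were added 6 h after seeding and left 18 h at 37 C before a 30 min ONE-Glo step and luminescence reading.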

For assay [10], the target named is Thyrotropin receptor (Homo sapiens) (UniProt P16473). Kind of assay: qHTS assay to identify small molecule agonists of the thyroid stimulating hormone receptor (TSHR) signaling pathway (AID 1224843). Note: nearly all actives have a fitted effect of over 45% in size. Note: potency is the fitted concentration of half-maximal effect. In short, it runs like this: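 HEK293 cells stably bearing the thyrotropin receptor were plated at 800 cells/well and challenged with compound (30 min, RT). Accumulated cAMP was quantified via cAMP-d2 competing for cryptate-tagged antibody.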

A number with no mark means an inactive call. Records with an inconclusive call do not appear. Calls of active or inactive are those of the source. Unless noted, calls come from the whole dose curve.
% is set by controls: 0 for no effect and ±100 for the full control effect.

Sequence of Thyrotropin receptor (Homo sapiens) (P16473 whole entry, looked up): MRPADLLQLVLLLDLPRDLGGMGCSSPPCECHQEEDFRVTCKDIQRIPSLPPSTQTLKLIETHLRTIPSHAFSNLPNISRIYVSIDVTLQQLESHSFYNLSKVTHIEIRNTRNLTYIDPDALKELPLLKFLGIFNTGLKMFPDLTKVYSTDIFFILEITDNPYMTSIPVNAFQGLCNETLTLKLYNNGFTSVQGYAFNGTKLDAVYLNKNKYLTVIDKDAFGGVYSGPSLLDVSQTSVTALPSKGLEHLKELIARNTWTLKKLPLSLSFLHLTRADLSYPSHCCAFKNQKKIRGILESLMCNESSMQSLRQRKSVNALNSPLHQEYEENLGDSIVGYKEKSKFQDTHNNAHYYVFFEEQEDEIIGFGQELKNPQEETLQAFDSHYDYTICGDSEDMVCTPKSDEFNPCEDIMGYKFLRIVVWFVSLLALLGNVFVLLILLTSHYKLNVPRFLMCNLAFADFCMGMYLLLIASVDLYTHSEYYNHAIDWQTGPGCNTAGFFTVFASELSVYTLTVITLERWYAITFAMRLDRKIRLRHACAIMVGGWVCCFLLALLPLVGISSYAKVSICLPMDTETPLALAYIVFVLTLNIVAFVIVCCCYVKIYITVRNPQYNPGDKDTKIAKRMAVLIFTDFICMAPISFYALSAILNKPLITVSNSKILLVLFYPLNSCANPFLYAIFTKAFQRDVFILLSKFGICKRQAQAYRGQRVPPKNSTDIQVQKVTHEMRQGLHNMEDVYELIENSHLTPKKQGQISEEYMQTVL

For the compound `BrCCOc1ccccc1`, the Potency entry in assay [1] and in [2] was “inactive” in each case. Further, the compound was called inactive in assay [3], in [4], in [5], in assay [6], in assay [7] and in assay [8].
`Cc1ccc(O)c([N+](=O)[O-])c1`: the Potency result in assay [1] and in assay [2] was “inactive” each time. In addition, the outcome in assay [3], in assay [5], in assay [6] and in assay [8] was inactive. Besides, the activity change, positive = activation in assay [9] is -16.2%.
With `O=c1[nH]c(=O)c2cn[nH]c2[nH]1`, the Potency result in assay [1] and in assay [2] was “inactive” each time. Also, the result in assay [3], in [4] and in [5] was inactive. Also, the activity change, positive = activation in assay [9] was -22.5%.
For the compound `CCCCCC(=O)CC`, the Potency result in assay [10] is “inactive”. Moreover, the outcome in [3], in assay [4], in [5] and in assay [6] was inactive.
In the case of `C[C@H]1COc2c(C3(N)CC3)c(F)cc3c(=O)c(C(=O)O)cn1c23`, the Potency result in assay [10] was “inactive”. Further, the result in assay [3], in [4], in assay [5] and in assay [6] was inactive.
On to `CCOc1ccccc1OCCN[C@H](C)Cc1ccc(OC)c(S(N)(=O)=O)c1`, for which the Potency entry in assay [10] was “inactive”. Besides, the call in assay [3], in assay [4], in [5] and in assay [6] was inactive.
Consider `O=C1CCCc2c(O)cccc21`, for which the Potency result in [2] is “inactive”. For the same compound, the result in [3], in assay [4], in [5], in assay [6], in assay [7] and in assay [8] was inactive. In addition, the activity change, positive = activation in [9] is 0.0223% [at 42.5 µM].
As to `COC(=O)C(c1ccccc1Cl)N1CCc2sccc2C1` (stereo unspecified), the Potency result in assay [2] is “inactive”. Also, the Potency in assay [10] was 16.8 µM (active). The call in [5], in [6], in assay [7] and in assay [8] was inactive. Besides, the activity change, positive = activation in [9] is -2.43% [at 42.5 µM].
Consider `CCNC(=O)C(C)OC(=O)Nc1ccccc1` (stereo unspecified), for which, in assay [10], the Potency entry is “inactive”. Also, the call in assay [3], in assay [4], in [5] and in assay [6] was inactive.
As to `CC(C)(C)OC(=O)c1ccccc1C(=O)O`, the Potency entry in [10] is “inactive”. For the same compound, the result in assay [3], in assay [4], in assay [5], in assay [6] and in assay [8] was inactive.
As to `Cc1cccc(N)n1`, the Potency entry in assay [10] is “inactive”. The compound was called inactive in assay [3], in assay [4], in assay [5] and in assay [6].
For the compound `CCCCCC(CC)OC(=O)CCCOc1ccc(Cl)cc1Cl` (stereo unspecified), the Potency entry in assay [2] was “inactive”. For the same compound, the result in assay [3], in [4], in assay [6], in assay [7] and in assay [8] was inactive. Besides, in [9], the activity change, positive = activation is 6.42%.
Regarding `CC(=O)/C=C/C=C1/C2CCC(C2)C1(C)C` (stereo unspecified), the Potency in assay [10] was 18.8 µM (active). Moreover, the compound was classed as inactive in assay [3], in assay [4], in assay [5], in [6] and in assay [8].
On to `CN(C)c1ccncc1`, for which the Potency entry in [10] was “inactive”. Moreover, the outcome in assay [3], in [4], in assay [5], in [6], in [7] and in assay [8] was inactive. Moreover, the activity change, positive = activation in assay [9] was -2.4%.
For the compound `CCCCCCCCCCCCCCCCN(C)C`, the activation in [10] is -17.9% [at 8.39 µM]; in [5] it was -0.212% [at 7.01 µM]. Further, the activity change, negative = cytotoxicity in assay [3] was -5.55% [at 6.97 µM]; in assay [6], -3.36% [at 14 µM]; in assay [8], -0.0663% [at 6.97 µM]. Moreover, in [4], the activation (H2AX phosphorylation) was 1.56% [at 14 µM].
For the compound `COCc1nnc(-c2ccc[n+]([O-])c2)n1-c1c(Cl)c(Cl)cc2[nH]c(=O)c(=O)[nH]c12`, the Potency entry in [10] is “inactive”. The result in assay [3], in assay [4], in assay [5] and in assay [6] was inactive.
On to `CCCCNCC`, for which the Potency entry in [10] is “inactive”. For the same compound, the call in [3], in assay [4], in assay [5] and in [6] was inactive.
Consider `COC(=O)c1cc(Cl)c(NC(C)=O)cc1OC`, for which, in assay [10], the Potency result was “inactive”. For the same compound, the call in assay [3], in [4], in assay [5], in [6] and in [8] was inactive.
As to `O=C(O)Cc1ccccc1Oc1ccc(Cl)cc1Cl`, in [10], the Potency entry is “inactive”. Moreover, the compound was called inactive in assay [3], in [4], in assay [5], in assay [6] and in [8].
`COc1cc(C(=O)NC2CCCNC2)cc(OC)c1OC` (stereo unspecified): in [10], the Potency result was “inactive”. Moreover, the result in [3], in assay [4], in assay [5] and in assay [6] was inactive.
Regarding `CC(=O)OC/C=C(/C)CCC=C(C)C`, in assay [10], the Potency entry was “inactive”. Moreover, the compound was called inactive in assay [3], in assay [4], in assay [5], in assay [6] and in assay [8].
For the compound `CC(C)C(C)C`, the Potency result in [10] was “inactive”. The call in assay [3], in assay [4], in [5] and in assay [6] was inactive.
As for `CCCCCCCCCCCCCCBr`, in assay [10], the Potency result is “inactive”. In addition, the call in assay [3], in assay [4], in [5], in assay [6] and in [8] was inactive.
In the case of `CCCc1ccc(O)c(OC)c1`, the Potency result in assay [10] was “inactive”. Besides, the compound was classed as inactive in assay [3], in assay [4], in [5], in [6] and in assay [8].
For `c1cc2ccc3ccc4ccc5cccc6c(c1)c2c3c4c56`, the activation in assay [10] is 11.3% [at 3.27 µM]; in [5] it was 6.16% [at 2.67 µM]. Further, the activity change, negative = cytotoxicity was -14.1% [at 2.72 µM] in assay [3], 0.956% [at 5.43 µM] in assay [6] and -0.157% [at 2.72 µM] in assay [8]. The activation (H2AX phosphorylation) in assay [4] was -2.49% [at 5.45 µM].
On to `CC(C)(C)C(=O)CC(=O)C(C)(C)C`, for which the Potency entry in assay [2] and in assay [10] was “inactive” each time. For the same compound, the compound was classed as inactive in assay [4], in assay [5], in [6], in [7] and in assay [8]. In addition, the activity change, positive = activation in [9] was 3.23%.
On to `CCOC(=O)CC(C(C)=O)C(C)=O`, for which the Potency result in assay [10] was “inactive”. In addition, the outcome in assay [3], in assay [4] and in [5] was inactive.
Take `Cc1ccc(Br)cc1`: in assay [10], the Potency entry was “inactive”. In addition, the result in assay [3], in [4], in [5], in [6] and in [8] was inactive.
`Cc1ccc(NC(N)=O)cc1`: in assay [10], the Potency entry is “inactive”. Further, the compound was called inactive in [3], in [4], in [5], in assay [6] and in assay [8].
For the compound `CC(=O)c1ccc(O)c(C(N)=O)c1`, in assay [10], the Potency entry was “inactive”. Besides, the compound was called inactive in assay [3], in assay [4], in assay [5] and in assay [6].
For the compound `Cc1ccccc1OCC(=O)O`, the Potency entry in assay [2] is “inactive”. The compound was called inactive in assay [3], in assay [4], in assay [5], in assay [6], in [7] and in [8]. Moreover, the activity change, positive = activation in [9] was 0.72%.
`CC(C)(C)c1ccc(C(=O)CCCCl)cc1`: the Potency result in [10] was “inactive”. Also, the compound was classed as inactive in assay [3], in [4], in assay [5], in assay [6] and in [8].
For `C=CCCCCCCCCCCCCCC`, the activation in [2] is -5.23% [at 19 µM]; in assay [10], 2.45% [at 19 µM]; in assay [5] it was -0.445% [at 15.8 µM]. Further, the activation (H2AX phosphorylation) in assay [4] is -0.234% [at 31.6 µM]. For the same compound, the activity change, negative = cytotoxicity is 0.186% [at 31.6 µM] in assay [6] and 0.31% [at 15.8 µM] in assay [8]. In assay [7], the activity, negative = inhibition is 3.1% [at 19 µM]. In [9], the activity change, positive = activation was 1.6% [at 19 µM].
